The values below come from publication PMC7862700, “An all-to-all approach to the identification of sequence-specific readers for epigenetic DNA modifications on cytosine”.

Test in all cases: DAPPL (digital affinity profiling via proximity ligation, sequencing); 10 mM Tris-HCl pH 7.5, 50 mM NaCl, 1 mM DTT, 4% glycerol, room temperature, 30 min; GST-TFs on glutathione beads, 16-mer random dsDNA library, 0.1% formaldehyde crosslink after washing; high values mean tight binding
The target of one assay is T1, FEV (Homo sapiens, UniProt Q99581 1-238).
T1 sequence: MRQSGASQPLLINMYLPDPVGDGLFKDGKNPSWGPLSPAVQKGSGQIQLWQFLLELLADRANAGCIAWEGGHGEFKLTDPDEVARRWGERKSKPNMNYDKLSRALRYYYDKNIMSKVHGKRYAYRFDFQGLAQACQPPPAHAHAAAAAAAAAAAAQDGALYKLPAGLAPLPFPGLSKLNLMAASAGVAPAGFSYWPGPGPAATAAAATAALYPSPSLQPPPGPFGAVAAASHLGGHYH
Conditions: protein: recombinant; tags: N-terminal GST; dsDNA, one strand shown. The gist of the method: (§1)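 Binding signal is defined as a hexamer's read frequency for one factor over its frequency for the tag-only sample. To obtain reads, GST-fused human transcription factors were expressed in yeast, captured on glutathione beads, barcoded with DNA and pooled with that sample. Pools met 200 nmole of a 16-mer random double-stranded DNA library in Tris/NaCl/DTT/glycerol buffer for 30 min at room temperature before washing, 0.1% formaldehyde crosslinking, proximity ligation (BsaI/T4 ligase, 1 h, 37 °C), PCR and Illumina NextSeq500 sequencing.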

For the next assay, the target named is ETV5 (Homo sapiens, UniProt P41161 1-510). Conditions: protein: recombinant; tags: N-terminal GST; dsDNA, one strand shown. The method, boiled down: as §1
In the next assay the target is HSF1 (Homo sapiens, UniProt Q00613 1-529). The note with it: protein: recombinant; tags: N-terminal GST; chain copies: 3; dsDNA, one strand shown. The method, boiled down:
as §1

The target in the next assay is T2, SPIC (Homo sapiens, UniProt Q8N5J4 1-248).
T2 sequence: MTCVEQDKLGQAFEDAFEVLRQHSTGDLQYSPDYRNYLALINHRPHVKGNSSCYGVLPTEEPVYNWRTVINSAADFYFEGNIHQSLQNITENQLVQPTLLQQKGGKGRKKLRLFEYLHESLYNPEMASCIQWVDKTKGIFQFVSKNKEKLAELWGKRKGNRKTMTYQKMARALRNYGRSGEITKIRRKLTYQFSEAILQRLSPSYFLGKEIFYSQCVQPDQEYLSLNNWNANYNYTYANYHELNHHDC
The note with it: protein: recombinant; tags: N-terminal GST; dsDNA, one strand shown. The gist of the method:
as §1

The target of another assay is ELF4 (Homo sapiens, UniProt Q99607 1-663). Conditions: protein: recombinant; tags: N-terminal GST; dsDNA, one strand shown. The method, boiled down:
as §1

For another assay, the target named is T3, ELK4 (Homo sapiens, UniProt P28324-2 1-405).
T3 sequence: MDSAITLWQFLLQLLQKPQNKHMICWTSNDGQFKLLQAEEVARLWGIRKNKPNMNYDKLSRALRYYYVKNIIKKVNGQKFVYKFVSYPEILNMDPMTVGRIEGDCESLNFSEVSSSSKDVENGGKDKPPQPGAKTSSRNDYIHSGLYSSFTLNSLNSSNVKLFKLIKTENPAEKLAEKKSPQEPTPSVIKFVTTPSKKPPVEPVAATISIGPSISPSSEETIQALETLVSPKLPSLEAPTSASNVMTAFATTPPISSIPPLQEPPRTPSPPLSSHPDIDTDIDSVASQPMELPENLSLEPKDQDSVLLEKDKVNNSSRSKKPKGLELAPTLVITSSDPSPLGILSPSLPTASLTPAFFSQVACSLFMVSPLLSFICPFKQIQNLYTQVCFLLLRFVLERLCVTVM
The note with it: protein: recombinant; tags: N-terminal GST; dsDNA, one strand shown. The gist of the method:
as §1

A further assay concerns the target T4, ETV2 (Homo sapiens, UniProt O00321 1-342).
T4 sequence: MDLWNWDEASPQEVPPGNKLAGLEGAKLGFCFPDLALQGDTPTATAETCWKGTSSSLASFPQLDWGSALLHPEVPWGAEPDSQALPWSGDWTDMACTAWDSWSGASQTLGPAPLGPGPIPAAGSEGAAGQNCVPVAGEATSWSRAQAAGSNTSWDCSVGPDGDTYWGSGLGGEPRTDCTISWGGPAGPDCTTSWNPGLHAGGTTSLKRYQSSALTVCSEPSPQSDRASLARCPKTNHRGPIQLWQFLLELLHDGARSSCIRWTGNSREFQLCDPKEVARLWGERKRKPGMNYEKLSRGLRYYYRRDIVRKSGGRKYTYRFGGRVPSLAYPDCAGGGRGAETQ
The note with it: protein: recombinant; tags: N-terminal GST; dsDNA, one strand shown. The gist of the method:
as §1

The target in another assay is T5, ELF3 (Homo sapiens, UniProt P78545 1-371).
T5 sequence: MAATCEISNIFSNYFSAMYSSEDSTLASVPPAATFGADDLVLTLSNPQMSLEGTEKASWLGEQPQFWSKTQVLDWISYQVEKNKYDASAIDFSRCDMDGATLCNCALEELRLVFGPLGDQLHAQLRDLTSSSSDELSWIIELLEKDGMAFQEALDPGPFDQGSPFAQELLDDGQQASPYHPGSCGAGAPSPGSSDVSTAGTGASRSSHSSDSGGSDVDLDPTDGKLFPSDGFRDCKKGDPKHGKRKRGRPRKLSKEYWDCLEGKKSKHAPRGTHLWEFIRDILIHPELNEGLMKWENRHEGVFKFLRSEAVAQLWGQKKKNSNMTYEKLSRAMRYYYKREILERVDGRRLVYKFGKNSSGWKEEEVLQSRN
Conditions: protein: recombinant; tags: N-terminal GST; dsDNA, one strand shown. The gist of the method: as §1

The next assay has as its target CRX (Homo sapiens, UniProt O43186 1-299). Conditions: protein: recombinant; tags: N-terminal GST; dsDNA, one strand shown. The method, boiled down:
as §1

Another assay has as its target ETV1 (Homo sapiens, UniProt P50549 1-477). Conditions: protein: recombinant; tags: N-terminal GST; dsDNA, one strand shown. The gist of the method:
as §1

The next assay addresses T6, ERF (Homo sapiens, UniProt P50548 1-548).
T6 sequence: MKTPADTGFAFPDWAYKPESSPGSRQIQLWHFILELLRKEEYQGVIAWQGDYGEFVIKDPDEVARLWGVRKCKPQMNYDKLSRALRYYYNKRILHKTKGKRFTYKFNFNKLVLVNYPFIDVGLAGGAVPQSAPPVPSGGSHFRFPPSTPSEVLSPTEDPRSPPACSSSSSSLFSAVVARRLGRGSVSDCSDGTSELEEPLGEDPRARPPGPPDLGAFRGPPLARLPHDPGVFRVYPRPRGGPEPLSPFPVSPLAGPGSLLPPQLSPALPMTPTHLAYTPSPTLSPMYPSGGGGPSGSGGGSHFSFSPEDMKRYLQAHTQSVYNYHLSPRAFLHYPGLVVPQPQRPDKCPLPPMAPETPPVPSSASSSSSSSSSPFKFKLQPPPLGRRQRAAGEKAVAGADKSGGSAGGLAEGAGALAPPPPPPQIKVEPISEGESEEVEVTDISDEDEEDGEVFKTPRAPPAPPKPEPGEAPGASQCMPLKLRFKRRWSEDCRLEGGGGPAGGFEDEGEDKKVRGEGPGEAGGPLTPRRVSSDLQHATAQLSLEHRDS
Conditions: protein: recombinant; tags: N-terminal GST; dsDNA, one strand shown. The method, boiled down:
as §1

The target in a further assay is T7, ETV3L (Homo sapiens, UniProt Q6ZN32 1-361).
T7 sequence: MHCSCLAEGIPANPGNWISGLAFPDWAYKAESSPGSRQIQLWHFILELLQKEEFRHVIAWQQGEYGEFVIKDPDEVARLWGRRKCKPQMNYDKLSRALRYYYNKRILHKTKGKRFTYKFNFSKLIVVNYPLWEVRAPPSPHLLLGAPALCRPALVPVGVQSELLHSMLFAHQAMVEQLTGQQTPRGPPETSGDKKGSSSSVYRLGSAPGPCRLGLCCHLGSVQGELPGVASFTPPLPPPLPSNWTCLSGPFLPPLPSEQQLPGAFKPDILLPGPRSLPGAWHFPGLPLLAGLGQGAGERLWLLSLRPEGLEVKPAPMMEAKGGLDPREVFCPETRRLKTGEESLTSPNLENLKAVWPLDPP
The note with it: protein: recombinant; tags: N-terminal GST; dsDNA, one strand shown. The method, boiled down: as §1

Another assay has as its target T8, ETS2 (Homo sapiens, UniProt P15036 1-469).
T8 sequence: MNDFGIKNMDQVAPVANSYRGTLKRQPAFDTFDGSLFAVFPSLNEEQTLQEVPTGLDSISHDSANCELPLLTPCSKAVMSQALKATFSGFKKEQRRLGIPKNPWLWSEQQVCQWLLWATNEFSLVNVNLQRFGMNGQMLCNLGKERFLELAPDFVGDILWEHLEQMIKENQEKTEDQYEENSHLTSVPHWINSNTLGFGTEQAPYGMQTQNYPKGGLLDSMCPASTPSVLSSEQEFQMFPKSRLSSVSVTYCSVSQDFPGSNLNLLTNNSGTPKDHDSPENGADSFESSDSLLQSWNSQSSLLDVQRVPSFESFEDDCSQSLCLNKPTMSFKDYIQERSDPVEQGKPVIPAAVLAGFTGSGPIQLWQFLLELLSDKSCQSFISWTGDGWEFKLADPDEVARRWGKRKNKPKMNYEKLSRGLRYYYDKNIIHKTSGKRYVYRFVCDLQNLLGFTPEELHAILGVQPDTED
The note with it: protein: recombinant; tags: N-terminal GST; dsDNA, one strand shown. The method, boiled down:
as §1

A further assay addresses T9, SPDEF (Homo sapiens, UniProt O95238 1-335).
T9 sequence: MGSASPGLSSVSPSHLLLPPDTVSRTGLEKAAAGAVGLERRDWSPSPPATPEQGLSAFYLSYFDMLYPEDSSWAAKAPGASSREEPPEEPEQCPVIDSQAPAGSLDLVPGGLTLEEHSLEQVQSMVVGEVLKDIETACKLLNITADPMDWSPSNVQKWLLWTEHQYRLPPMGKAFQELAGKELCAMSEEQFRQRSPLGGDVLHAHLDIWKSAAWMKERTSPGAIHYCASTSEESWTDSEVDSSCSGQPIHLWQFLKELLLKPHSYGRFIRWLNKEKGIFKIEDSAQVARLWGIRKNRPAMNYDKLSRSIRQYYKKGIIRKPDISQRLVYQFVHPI
The note with it: protein: recombinant; tags: N-terminal GST; dsDNA, one strand shown. The method, boiled down: as §1

The next assay concerns the target T10, ETV7 (Homo sapiens, UniProt Q9Y603 1-341).
T10 sequence: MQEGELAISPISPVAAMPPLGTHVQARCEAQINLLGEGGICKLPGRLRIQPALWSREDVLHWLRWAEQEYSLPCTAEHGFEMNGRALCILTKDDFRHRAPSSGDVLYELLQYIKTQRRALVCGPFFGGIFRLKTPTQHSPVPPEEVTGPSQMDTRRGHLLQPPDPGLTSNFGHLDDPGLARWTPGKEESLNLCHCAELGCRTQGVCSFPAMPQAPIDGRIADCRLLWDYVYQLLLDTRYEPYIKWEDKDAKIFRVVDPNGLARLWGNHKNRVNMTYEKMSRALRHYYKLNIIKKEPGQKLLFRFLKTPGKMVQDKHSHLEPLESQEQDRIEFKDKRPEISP
The note with it: protein: recombinant; tags: N-terminal GST; dsDNA, one strand shown. The gist of the method: as §1

For the next assay, the target named is T11, ELF5 (Homo sapiens, UniProt Q9UKW6-2 1-255).
T11 sequence: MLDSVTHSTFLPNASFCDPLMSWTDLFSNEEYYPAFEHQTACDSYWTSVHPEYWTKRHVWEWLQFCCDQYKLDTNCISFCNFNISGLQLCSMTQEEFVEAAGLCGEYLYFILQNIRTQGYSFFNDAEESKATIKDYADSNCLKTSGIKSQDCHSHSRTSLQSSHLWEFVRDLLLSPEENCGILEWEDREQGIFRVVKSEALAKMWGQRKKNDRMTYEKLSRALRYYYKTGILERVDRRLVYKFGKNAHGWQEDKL
Conditions: protein: recombinant; tags: N-terminal GST; dsDNA, one strand shown. The method, boiled down:
as §1

Another assay has as its target T12, ETV3 (Homo sapiens, UniProt P41162-2 1-143).
T12 sequence: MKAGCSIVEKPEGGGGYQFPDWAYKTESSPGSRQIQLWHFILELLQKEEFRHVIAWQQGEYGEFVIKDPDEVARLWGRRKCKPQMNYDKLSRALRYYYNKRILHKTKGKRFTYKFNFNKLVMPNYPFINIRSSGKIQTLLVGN
Conditions: protein: recombinant; tags: N-terminal GST; dsDNA, one strand shown. The gist of the method:
as §1

The next assay deals with ETV6 (Homo sapiens, UniProt P41212 1-452). Conditions: protein: recombinant; tags: N-terminal GST; dsDNA, one strand shown. The method, boiled down: as §1
Chain of ETV6 (P41212 whole entry): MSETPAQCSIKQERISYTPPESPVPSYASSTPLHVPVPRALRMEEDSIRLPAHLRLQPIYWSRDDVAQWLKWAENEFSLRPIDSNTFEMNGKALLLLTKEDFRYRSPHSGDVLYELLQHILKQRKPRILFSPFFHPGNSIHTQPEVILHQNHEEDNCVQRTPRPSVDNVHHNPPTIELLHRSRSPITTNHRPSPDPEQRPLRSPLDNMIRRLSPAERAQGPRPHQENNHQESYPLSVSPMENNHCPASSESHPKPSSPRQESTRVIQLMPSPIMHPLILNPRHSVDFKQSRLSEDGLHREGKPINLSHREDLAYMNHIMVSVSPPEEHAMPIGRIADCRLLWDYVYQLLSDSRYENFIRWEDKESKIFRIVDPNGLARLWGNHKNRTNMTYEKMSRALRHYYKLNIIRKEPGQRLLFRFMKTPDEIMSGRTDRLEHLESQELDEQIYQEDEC

Chain of CRX (O43186 whole entry): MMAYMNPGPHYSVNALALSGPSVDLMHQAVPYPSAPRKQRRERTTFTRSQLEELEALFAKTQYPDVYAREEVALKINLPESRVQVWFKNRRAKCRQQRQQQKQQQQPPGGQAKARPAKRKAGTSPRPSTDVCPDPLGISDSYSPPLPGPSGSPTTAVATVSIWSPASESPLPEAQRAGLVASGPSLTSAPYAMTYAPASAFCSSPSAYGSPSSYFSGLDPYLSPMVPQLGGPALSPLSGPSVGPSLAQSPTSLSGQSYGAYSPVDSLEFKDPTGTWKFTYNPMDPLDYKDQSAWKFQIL
Chain of ETV1 (P50549 whole entry): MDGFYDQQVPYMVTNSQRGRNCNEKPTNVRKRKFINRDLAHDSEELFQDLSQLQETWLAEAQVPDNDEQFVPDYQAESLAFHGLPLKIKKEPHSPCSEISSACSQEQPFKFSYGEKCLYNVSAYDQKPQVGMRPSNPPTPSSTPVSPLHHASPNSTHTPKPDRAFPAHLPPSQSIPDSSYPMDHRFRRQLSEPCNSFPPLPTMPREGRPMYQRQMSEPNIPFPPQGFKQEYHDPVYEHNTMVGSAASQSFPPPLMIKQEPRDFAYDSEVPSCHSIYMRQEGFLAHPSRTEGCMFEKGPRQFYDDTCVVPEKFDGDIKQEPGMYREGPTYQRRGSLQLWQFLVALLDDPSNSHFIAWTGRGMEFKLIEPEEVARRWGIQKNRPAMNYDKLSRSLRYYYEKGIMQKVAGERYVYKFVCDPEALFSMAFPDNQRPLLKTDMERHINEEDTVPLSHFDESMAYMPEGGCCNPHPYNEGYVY
Chain of ETV5 (P41161 whole entry): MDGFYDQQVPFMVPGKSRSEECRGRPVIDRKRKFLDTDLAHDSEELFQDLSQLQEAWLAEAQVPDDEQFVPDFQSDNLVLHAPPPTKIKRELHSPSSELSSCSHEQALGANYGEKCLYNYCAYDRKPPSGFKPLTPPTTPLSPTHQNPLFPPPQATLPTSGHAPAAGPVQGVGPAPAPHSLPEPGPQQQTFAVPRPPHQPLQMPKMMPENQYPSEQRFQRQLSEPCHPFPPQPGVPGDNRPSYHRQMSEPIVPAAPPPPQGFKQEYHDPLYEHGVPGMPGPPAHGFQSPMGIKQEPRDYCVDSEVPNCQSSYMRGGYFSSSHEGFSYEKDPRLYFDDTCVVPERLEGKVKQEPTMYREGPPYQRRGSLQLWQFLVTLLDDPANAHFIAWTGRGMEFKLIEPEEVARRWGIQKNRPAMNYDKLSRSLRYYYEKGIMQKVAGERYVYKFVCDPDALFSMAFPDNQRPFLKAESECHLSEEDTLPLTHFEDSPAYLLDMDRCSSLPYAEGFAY
Chain of HSF1 (Q00613 whole entry): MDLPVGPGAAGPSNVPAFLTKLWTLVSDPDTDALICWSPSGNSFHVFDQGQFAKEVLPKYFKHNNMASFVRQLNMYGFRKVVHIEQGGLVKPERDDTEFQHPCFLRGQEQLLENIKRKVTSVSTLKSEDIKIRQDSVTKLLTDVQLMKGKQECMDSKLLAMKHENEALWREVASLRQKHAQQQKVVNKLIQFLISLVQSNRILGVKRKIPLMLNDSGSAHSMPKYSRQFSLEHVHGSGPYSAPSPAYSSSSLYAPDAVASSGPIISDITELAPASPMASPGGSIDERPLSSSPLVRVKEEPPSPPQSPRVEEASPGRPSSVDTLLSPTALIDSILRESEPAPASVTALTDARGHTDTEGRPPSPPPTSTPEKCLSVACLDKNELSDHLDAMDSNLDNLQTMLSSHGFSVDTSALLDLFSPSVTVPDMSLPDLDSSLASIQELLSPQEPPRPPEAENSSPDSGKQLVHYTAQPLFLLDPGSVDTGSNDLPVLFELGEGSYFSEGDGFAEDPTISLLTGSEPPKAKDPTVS
Chain of ELF4 (Q99607 whole entry): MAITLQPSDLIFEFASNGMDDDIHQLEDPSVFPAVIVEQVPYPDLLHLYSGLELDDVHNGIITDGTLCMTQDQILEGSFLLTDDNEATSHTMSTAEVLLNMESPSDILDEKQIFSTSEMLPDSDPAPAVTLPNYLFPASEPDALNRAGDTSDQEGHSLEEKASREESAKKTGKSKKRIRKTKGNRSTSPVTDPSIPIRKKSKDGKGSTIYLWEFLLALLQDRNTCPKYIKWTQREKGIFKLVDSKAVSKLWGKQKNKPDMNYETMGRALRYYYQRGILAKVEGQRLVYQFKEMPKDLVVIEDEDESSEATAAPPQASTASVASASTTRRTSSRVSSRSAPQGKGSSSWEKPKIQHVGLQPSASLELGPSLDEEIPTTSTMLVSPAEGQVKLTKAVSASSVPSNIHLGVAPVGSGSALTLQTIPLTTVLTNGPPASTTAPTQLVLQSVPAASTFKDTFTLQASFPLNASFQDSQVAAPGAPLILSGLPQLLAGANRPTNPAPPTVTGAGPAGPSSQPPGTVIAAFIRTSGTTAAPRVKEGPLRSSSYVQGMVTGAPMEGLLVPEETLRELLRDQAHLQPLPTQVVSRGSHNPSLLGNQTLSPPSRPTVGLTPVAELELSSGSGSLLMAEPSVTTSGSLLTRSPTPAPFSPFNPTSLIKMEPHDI

Regarding AATGGT, the binding signal with FEV was 1.27 fold enrichment (6-mer frequency, TF over GST control); with ETV5, 1.46 fold enrichment (6-mer frequency, TF over GST control); with HSF1, 1.05 fold enrichment (6-mer frequency, TF over GST control); with SPIC it was 1.35 fold enrichment (6-mer frequency, TF over GST control); with ELF4 it was 1.43 fold enrichment (6-mer frequency, TF over GST control); in the assay with ELK4, 1.38 fold enrichment (6-mer frequency, TF over GST control). Moreover, the binding signal was 1.32 fold enrichment (6-mer frequency, TF over GST control) in the assay with ETV2; 1.25 fold enrichment (6-mer frequency, TF over GST control) with ELF3; 1.1 fold enrichment (6-mer frequency, TF over GST control) with CRX; 1.43 fold enrichment (6-mer frequency, TF over GST control) with ETV1; 1.38 fold enrichment (6-mer frequency, TF over GST control) with ERF; 1.33 fold enrichment (6-mer frequency, TF over GST control) with ETV3L. The binding signal was 1.33 fold enrichment (6-mer frequency, TF over GST control) with ETS2; 1.27 fold enrichment (6-mer frequency, TF over GST control) with SPDEF; 1.41 fold enrichment (6-mer frequency, TF over GST control) with ETV7; 1.43 fold enrichment (6-mer frequency, TF over GST control) in the assay with ELF5; 1.4 fold enrichment (6-mer frequency, TF over GST control) in the assay with ETV3; 1.39 fold enrichment (6-mer frequency, TF over GST control) in the assay with ETV6.
